Source: the supplement of paper PMC6411743
± gives the standard deviation of the averaged measurements. Targets with the largest changes are over-represented here; the source holds about 5,400 in all.

Compound: Nc1nc2c(ncn2[C@@H]2O[C@H](COP(=O)(O)OP(=O)(O)OP(=O)(O)O)[C@@H](O)[C@H]2O)c(=O)[nH]1 [guanosine triphosphate]
Assay: NP40-soluble protein abundance relative to vehicle (solubility fold change) (ratio); higher = more soluble protein in presence of GTP
Procedure: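 Solubility proteome profiling in Jurkat crude lysate. Lysate was treated with Mg-GTP (0.1-10 mM) for 10 min at room temperature and 3 min at 37 °C, then solubilised with 0.8% NP40 and benzonase, followed by ultracentrifugation. Proteins were quantified by TMT10 LC-MS/MS; the value is the NP40-soluble abundance relative to the NP40-processed vehicle, from 3 independent experiments.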

Sequence of UniProt P28070 (P28070 whole entry): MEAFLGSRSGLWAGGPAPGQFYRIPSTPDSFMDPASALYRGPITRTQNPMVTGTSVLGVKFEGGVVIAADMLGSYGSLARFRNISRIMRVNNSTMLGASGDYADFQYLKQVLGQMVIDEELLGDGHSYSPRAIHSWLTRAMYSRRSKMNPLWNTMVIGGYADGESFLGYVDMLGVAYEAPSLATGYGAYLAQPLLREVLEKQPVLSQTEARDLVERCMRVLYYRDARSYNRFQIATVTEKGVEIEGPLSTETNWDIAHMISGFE
Sequence of UniProt P04150 (P04150 whole entry): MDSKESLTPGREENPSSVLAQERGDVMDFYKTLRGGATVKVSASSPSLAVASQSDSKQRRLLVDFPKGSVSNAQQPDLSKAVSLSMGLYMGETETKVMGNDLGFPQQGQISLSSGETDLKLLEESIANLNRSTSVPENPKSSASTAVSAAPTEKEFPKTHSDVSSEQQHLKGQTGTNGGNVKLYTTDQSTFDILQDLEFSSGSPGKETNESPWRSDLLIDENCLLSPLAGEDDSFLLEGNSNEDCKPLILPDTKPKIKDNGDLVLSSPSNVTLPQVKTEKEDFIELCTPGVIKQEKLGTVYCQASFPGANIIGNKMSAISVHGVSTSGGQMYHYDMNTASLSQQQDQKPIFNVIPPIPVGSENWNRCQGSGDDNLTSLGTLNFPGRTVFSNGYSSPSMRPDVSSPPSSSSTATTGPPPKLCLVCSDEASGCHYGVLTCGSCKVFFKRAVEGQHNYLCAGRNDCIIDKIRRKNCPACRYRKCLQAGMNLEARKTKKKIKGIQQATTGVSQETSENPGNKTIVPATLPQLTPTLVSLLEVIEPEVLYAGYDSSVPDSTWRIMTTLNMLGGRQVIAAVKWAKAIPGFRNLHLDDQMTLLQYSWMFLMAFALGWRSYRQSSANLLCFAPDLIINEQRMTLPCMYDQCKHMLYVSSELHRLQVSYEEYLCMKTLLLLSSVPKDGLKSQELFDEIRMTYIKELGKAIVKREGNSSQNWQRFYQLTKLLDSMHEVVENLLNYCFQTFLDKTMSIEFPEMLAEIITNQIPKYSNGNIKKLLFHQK
Sequence of UniProt O94906 (O94906 whole entry): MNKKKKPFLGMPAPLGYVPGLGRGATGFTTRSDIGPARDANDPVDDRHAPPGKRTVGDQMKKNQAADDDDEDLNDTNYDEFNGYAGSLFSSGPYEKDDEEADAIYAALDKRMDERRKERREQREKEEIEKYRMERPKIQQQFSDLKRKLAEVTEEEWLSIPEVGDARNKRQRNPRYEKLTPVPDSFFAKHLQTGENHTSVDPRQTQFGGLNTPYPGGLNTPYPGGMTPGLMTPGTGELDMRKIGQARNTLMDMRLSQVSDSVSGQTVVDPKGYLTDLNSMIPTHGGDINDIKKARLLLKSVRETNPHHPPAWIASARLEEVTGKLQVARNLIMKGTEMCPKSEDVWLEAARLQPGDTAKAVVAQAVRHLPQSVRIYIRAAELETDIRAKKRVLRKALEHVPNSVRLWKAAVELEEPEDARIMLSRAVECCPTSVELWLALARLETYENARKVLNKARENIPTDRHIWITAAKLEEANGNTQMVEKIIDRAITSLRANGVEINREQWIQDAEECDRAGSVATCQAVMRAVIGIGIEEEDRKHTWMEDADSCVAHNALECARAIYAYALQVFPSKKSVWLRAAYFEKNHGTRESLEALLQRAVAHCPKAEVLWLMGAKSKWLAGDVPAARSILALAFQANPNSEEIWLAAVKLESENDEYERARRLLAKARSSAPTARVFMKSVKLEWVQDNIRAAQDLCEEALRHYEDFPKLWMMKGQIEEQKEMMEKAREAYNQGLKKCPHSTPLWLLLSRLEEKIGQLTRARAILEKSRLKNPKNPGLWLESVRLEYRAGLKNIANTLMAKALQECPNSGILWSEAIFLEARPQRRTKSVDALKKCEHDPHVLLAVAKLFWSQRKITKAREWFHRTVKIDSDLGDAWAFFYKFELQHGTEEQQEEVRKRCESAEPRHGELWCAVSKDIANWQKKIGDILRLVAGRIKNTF
Sequence of UniProt P17900 (P17900 whole entry): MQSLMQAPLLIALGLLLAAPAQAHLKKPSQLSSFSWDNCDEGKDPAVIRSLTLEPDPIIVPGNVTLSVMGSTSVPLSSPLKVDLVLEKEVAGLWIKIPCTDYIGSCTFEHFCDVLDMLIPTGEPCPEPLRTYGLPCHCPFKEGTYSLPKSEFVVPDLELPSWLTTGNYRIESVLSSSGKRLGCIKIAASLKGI

Target	NP40-soluble protein abundance (concentration: 0.1mM)	NP40-soluble protein abundance (concentration: 0.5mM)	NP40-soluble protein abundance (concentration: 1mM)	NP40-soluble protein abundance (concentration: 2mM)	NP40-soluble protein abundance (concentration: 4mM)	NP40-soluble protein abundance (concentration: 6mM)	NP40-soluble protein abundance (concentration: 8mM)	NP40-soluble protein abundance (concentration: 10mM)
PSMB4 (UniProt P28070)	0.926 ± 0.12	1.01 ± 0.11	0.939 ± 0.11	1.04 ± 0.14	1.05 ± 0.21	1.03 ± 0.22	0.945 ± 0.14	0.976 ± 0.14
POLR2E (UniProt P19388)	1.06 ± 0.11	1.09 ± 0.11	1.15 ± 0.16	1.19 ± 0.18	1.22 ± 0.18	1.19 ± 0.19	1.16 ± 0.16	1.11 ± 0.16
GM2A (UniProt P17900)	0.851 ± 0.015	0.931 ± 0.022	0.876 ± 0.013	0.923 ± 0.1	0.853 ± 0.042	0.859 ± 0.013	0.856 ± 0.12	0.927 ± 0.067
UniProt P04150|P04150-10|P04150-2|P04150-3|P04150-5|P04150-6|P04150-7|P04150-8|P04150-9|P04150-11|P04150-12|P04150-13	0.899 ± 0.13	0.946 ± 0.032	1.14 ± 0.072	1.07 ± 0.029	1.01 ± 0.043	0.999 ± 0.055	1.02 ± 0.046	1.05 ± 0.069
UniProt O94906|O94906-2	1.06 ± 0.055	1.17 ± 0.086	1.26 ± 0.17	1.42 ± 0.27	1.66 ± 0.44	1.91 ± 0.46	2.23 ± 0.58	2.34 ± 0.6
